Calls of active or inactive are those of the source.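 How the source made its calls: active means high combined rank on largest and smallest cell-count-weighted shift across three tests, rank score above 45, floors 50 and 25 (some results past the limit were not filed as active); inactive means the rest.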
Assay: activators of LNCaP cell differentiation, retest, confirmation, side scatter shift, flow cytometry (AID 1069);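 further: LNCaP human prostate cancer cells in low-serum medium with charcoal-stripped FBS; percent of cells with raised granularity gated so DMSO controls show 10%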
Settings: 4 d, stronger effect = higher value

Compound	side scatter shift (at 100 µM)	side scatter shift (side scatter shift, at 10 µM)
CCOc1ccc(OCC)c(NC(=O)C2CCCN(S(=O)(=O)c3c(C)noc3C)C2)c1 (centres undefined)	19.8% (inactive)	2.05%
CCc1ccc(-c2nc(CN3CCCC(C(=O)O)C3)c(C)o2)cc1 (centres undefined)	12.4% (inactive)	9%
CCOC(=O)N1CCC(NC(=O)c2cc3c(-c4ccc(OC)c(OC)c4)nn(C)c3s2)CC1	16.6% (inactive)	3.9%
O=C(CSc1nc2sc3c(c2c(=O)n1-c1ccccc1)CCCC3)NCc1ccco1	24% (inactive)	4.3%
CCCCC(=O)NCCc1ccc(S(N)(=O)=O)cc1	12.6% (inactive)	11.9%
Cc1oc(-c2cccc(Cl)c2)nc1CN1CCC(C(=O)NCc2cccnc2)CC1	28.9% (inactive)	8.3%
COC(=O)c1[nH]c2c(c1C)C(=O)CCC2	7.2% (inactive)	3.6%
COc1ccc2nc(NC(=O)C(NS(=O)(=O)c3cccs3)C(C)C)sc2c1 (centres undefined)	35.8% (inactive)	3.1%
COc1ccccc1NC(=O)c1nc[nH]c1C(=O)Nc1ccccc1OC	50.5% (inactive)	5.65%
O=c1cc(-c2ccccc2)[nH]c2ccccc12	22.2% (inactive)	9.15%
CC(C)Cc1nc2oc3c(N4CCN(CCO)CC4)ncnc3c2c2c1CCCC2	33.3% (inactive)	5.25%
COC(=O)c1ccccc1S(=O)(=O)N(Cc1cc2cc3c(cc2[nH]c1=O)OCO3)C1CCCCC1	50% (inactive)	8.05%
Cc1ccccc1Cn1cnc2c(cnn2C(C)(C)C)c1=O	15.4% (inactive)	5.05%
COc1ccc(C(CC(=O)O)NC(=O)Cc2ccccc2)cc1 (centres undefined)	2.7% (inactive)	3.1%
CCC(=O)N(Cc1ccco1)c1nc(-c2cc(OC)ccc2OC)cs1	13.2% (inactive)	9.2%
O=c1cc(N2CCc3ccccc3C2)[nH]c(=O)n1C1CCCCC1	16.8% (inactive)	5.9%
Cc1nc(NCCNC(=O)c2ccco2)c2c(C)c(C)sc2n1	24.1% (inactive)	4.2%
CCCCn1c2c(c3ccccc31)CCc1nonc1-2	20.1% (inactive)	2.8%
Cc1sc(CO)c(Sc2ccccc2)c1C(=O)O	3.4% (inactive)	2.85%

Compound	side scatter shift (at 100 µM)	side scatter shift (side scatter shift, at 10 µM)
CCc1nnc(NC(=O)CSc2nc3ccccc3s2)s1	5.7% (inactive)	5%
N=c1n(CCO)c2ccccc2n1CCOc1ccc(Cl)cc1Cl	22.2% (inactive)	8.75%
COc1ccc(Cc2n[nH]c(=O)c3ccccc23)cc1OC	5.3% (inactive)	5.7%
Cn1c(=O)cc(OCC(=O)NCCCN2CCN(c3ccccc3F)CC2)c2ccccc21	66.5% (active)	4.5%
COc1cc2c(C(=O)NCCCN3CCN(c4cccc(Cl)c4)CC3)cn(C)c(=O)c2cc1OC	53.3% (inactive)	15.4%
Cc1noc(C)c1S(=O)(=O)N1CCC(C(=O)NCCN2CCC(C)CC2)CC1	12.7% (inactive)	4.95%
COc1ccc(-n2c3c(cc(C(=O)N4CCC(C)CC4)c2=O)C(=O)CC(C)(C)C3)cc1	20% (inactive)	1.8%
Cc1oc(-c2ccccc2F)nc1CN1CCC(C(=O)NCc2ccco2)CC1	23.3% (inactive)	3%
CCN(CC)CCCNC(=O)c1cc2c(-c3ccc(Cl)cc3)nn(C)c2s1	61.5% (active)	81.5%
Cc1ccc(C)c(N2CCN(CCCNC(=O)Cn3cc4c(n3)CCC(C)C4)CC2)c1 (centres undefined)	20% (inactive)	25.6%
Cc1cccc(-c2nc(CN3CCCC(C(=O)NC4CCCCCC4)C3)c(C)o2)c1 (centres undefined)	41.2% (inactive)	10.8%
COc1cc(C(=O)NCc2nnc(SCC(=O)NCc3ccccc3)o2)cc(OC)c1OC	9.6% (inactive)	7.7%
COc1ccc(-n2nnnc2SCC(=O)c2ccc(O)c(O)c2)cc1	0% (inactive)	2.75%
Cc1ccc2c(c1)NC(=O)C(CC(=O)NCCCN1CCN(c3cc(Cl)ccc3C)CC1)O2 (centres undefined)	0% (inactive)	7.35%
CCN(CC)CCCNc1oc(-c2cccc(Cl)c2)nc1C#N	21.9% (inactive)	32.5%
COc1ccc(-c2cc3c(=O)n(CC(=O)NC4CCN(Cc5ccccc5)CC4)ncn3n2)cc1	36.1% (inactive)	5.5%
Cc1ccccc1-c1nc(CN2CCC(C(=O)N3CCN(c4ccccn4)CC3)CC2)c(C)o1	24.7% (inactive)	12.9%
O=C(NCc1ccc(Cl)cc1)c1noc2c1CCCC2	8% (inactive)	3.3%

— PubChem BioAssay AID1069 (NMMLSC, 2008)
